# Target: T1, Methionyl-tRNA synthetase, putative (Leishmania donovani (strain BPK282A1)) (UniProt E9BF75)
# T1 sequence (whole entry): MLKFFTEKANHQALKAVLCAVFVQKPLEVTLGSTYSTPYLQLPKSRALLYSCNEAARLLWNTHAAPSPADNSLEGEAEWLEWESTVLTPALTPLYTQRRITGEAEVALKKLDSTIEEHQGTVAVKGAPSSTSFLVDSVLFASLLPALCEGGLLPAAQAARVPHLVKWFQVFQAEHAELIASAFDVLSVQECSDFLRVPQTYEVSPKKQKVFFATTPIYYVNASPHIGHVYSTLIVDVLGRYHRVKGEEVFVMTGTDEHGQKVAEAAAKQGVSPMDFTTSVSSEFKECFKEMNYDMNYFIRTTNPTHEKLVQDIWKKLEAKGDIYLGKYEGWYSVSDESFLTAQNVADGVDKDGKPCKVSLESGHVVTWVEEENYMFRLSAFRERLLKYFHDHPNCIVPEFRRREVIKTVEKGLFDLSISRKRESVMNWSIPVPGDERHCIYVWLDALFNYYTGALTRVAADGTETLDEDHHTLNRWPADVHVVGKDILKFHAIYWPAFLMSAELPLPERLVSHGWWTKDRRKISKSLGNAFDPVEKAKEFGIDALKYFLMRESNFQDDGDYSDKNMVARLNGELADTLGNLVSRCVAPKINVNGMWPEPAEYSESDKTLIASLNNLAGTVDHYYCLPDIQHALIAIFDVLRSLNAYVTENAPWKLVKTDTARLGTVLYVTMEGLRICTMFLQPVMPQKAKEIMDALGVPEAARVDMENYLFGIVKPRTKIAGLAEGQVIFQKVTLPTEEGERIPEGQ
# Experiment: Leishmania donovani Methionine tRNA synthetase (LdMetRS):v7. Dose response assay
# Type: functional
# Design: conc 80 nM, time 150 minutes
compound,measurement,setting,value
Cc1nc(NC(CC(C)C)C(=O)O)c2c3c(sc2n1)CCC3 (stereo not drawn),PXC50,MAX_EFFECT 14.004914,< 4
same,PXC50,MAX_EFFECT 14.57286432,< 4
Cc1nc(NCCNC(=O)c2ccccc2)c2c3c(sc2n1)CCCC3,PXC50,MAX_EFFECT 14.39393939,< 4
same,PXC50,MAX_EFFECT 19.3877551,< 4
CC1CCc2c(sc3nc(CN4CCOCC4)nc(NCC4CC4)c23)C1 (stereo not drawn),PXC50,MAX_EFFECT 17.08542714,< 4
same,PXC50,MAX_EFFECT 17.93611794,< 4
CCNc1cc(-c2ccccn2)nc(Nc2ccc(F)c(Cl)c2)n1,PXC50,MAX_EFFECT 18.84057971,< 4
same,PXC50,MAX_EFFECT 22.81449893,< 4
CCOC(=O)c1sc2nc(C)nc(NC3CCN(C4CC4)CC3)c2c1C,PXC50,MAX_EFFECT 19.59798995,< 4
same,PXC50,MAX_EFFECT 24.32432432,< 4
Cc1nc(N(C)Cc2cccnc2)c2c(C)c(C)sc2n1,PXC50,MAX_EFFECT 19.78609626,< 4
same,PXC50,MAX_EFFECT 20.76502732,< 4
Cc1nc(NCc2cccnc2)c2c3c(sc2n1)CC(C)CC3 (stereo not drawn),PXC50,MAX_EFFECT 20.10178117,< 4
same,PXC50,MAX_EFFECT 27.4559194,< 4
CC(C)C[C@H](N)COc1ccc(OCc2ccccc2)c(F)c1,PXC50,MAX_EFFECT 25.05175983,< 4
same,PXC50,MAX_EFFECT 28.78464819,< 4
CCOC(=O)N1CCN(c2nc(C)nc3scc(-c4cccs4)c23)CC1,PXC50,MAX_EFFECT 28.24427481,< 4
same,PXC50,MAX_EFFECT 28.46347607,< 4
O=C(C1CCC1)N1CCC(c2ncc3c(n2)CCNC3)CC1,PXC50,MAX_EFFECT 30.83900227,< 4
same,PXC50,MAX_EFFECT 33.27102804,< 4
Cc1nc(N2CCCCC2)c2c(-c3cccs3)csc2n1,PXC50,MAX_EFFECT 30.98236776,< 4
same,PXC50,MAX_EFFECT 31.29770992,< 4
Cc1sc2nc(CN3CCCC3)nc(NC3CCCC3)c2c1C,PXC50,MAX_EFFECT 34.69387755,< 4
same,PXC50,MAX_EFFECT 40.15151515,< 4
CCc1nc(N2CCN(c3ccccn3)CC2)c2c3c(sc2n1)CCC3,PXC50,MAX_EFFECT 39.95098039,< 4
same,PXC50,MAX_EFFECT 40.86538462,< 4
CS(=O)(=O)N1CCN(c2ccc3ccc(C(=O)NCC4(CO)CCCC4)cn23)CC1,PXC50,MAX_EFFECT 45.93301435,< 4
same,PXC50,MAX_EFFECT 48.99451554,< 4
Cn1cc(CN2CCC(F)(F)C3(CCN(c4ncccn4)C3)C2)cn1 (stereo not drawn),PXC50,MAX_EFFECT -0.938967136,< 4
same,PXC50,MAX_EFFECT -2.777777778,< 4
CC(=O)N1CCN(c2ccc3ncc(-c4ccc5onc(N)c5c4)n3n2)CC1,PXC50,MAX_EFFECT 15.77608142,< 4
same,PXC50,MAX_EFFECT 16.66666667,< 4
O=C(c1ccccc1)C1CCN(c2cncc(-n3cccn3)n2)CC1,PXC50,MAX_EFFECT 17.57719715,< 4
same,PXC50,MAX_EFFECT 27.64084507,< 4
O=C(NCC1CCCCC1)c1cc(=O)c2cc[nH]c(=O)c2o1,PXC50,MAX_EFFECT 5.901116427,< 4
same,PXC50,MAX_EFFECT 6.333973129,< 4
CS(=O)(=O)N1CCN(c2ccc3ccc(C(=O)NCCc4ccccc4)cn23)CC1,PXC50,"BOTTOM 2.353808238, HILLSLOPE 2.745183605, MAX_EFFECT 51.67464115, TOP 50.17202443",5.02
same,PXC50,"BOTTOM 6.057044372, HILLSLOPE 2.135645997, MAX_EFFECT 57.03839122, TOP 56.72145826",4.82
FC1(F)CCN(c2ccccc2)CC12CCN(c1ncccn1)C2 (stereo not drawn),PXC50,MAX_EFFECT 8.920187793,< 4
same,PXC50,MAX_EFFECT 12.40740741,< 4
FC1(F)CCN(Cc2ccccn2)CC12CCN(c1ncccn1)C2 (stereo not drawn),PXC50,MAX_EFFECT 3.628117914,< 4
same,PXC50,MAX_EFFECT 16.82242991,< 4
CCOC(=O)N1CCN(c2nc(C)nc3sc4c(c23)CCCC4)CC1,PXC50,MAX_EFFECT 14.58333333,< 4
same,PXC50,MAX_EFFECT 16.22807018,< 4
CC(C)(N)c1cc(Cl)cc(Cl)c1,PXC50,MAX_EFFECT 14.47084233,< 3
same,PXC50,MAX_EFFECT 21.86311787,< 3
CC(C)C[C@H](N)COc1ccccc1-c1ccccc1,PXC50,MAX_EFFECT 19.82942431,< 4
same,PXC50,MAX_EFFECT 21.32505176,< 4
Cc1noc(CCNC(=O)c2ccc3ccc(N4CCN(S(C)(=O)=O)CC4)n3c2)n1,PXC50,"BOTTOM 5.724020306, HILLSLOPE 2.592848239, MAX_EFFECT 58.13528336, TOP 58.43223286",4.74
same,PXC50,"BOTTOM -1.848364429, HILLSLOPE 1.849781613, MAX_EFFECT 52.63157895, TOP 54.86189083",4.91
Cc1nc(N(C)CC(=O)N(C)C)c2c3c(sc2n1)CCC3,PXC50,MAX_EFFECT 0.0,< 4
same,PXC50,MAX_EFFECT 1.058201058,< 4
O=C(c1c[nH]cn1)N1CCC(F)(F)C2(CCN(c3cnccn3)C2)C1 (stereo not drawn),PXC50,MAX_EFFECT 1.584507042,< 4
same,PXC50,MAX_EFFECT 3.800475059,< 4
Cc1nc(N2CCNC(=O)C2)c2c(CC(C)C)csc2n1,PXC50,MAX_EFFECT 4.371584699,< 4
same,PXC50,MAX_EFFECT 6.951871658,< 4
Nc1nc(CSc2ncccn2)nc2sc3c(c12)CCCC3,PXC50,MAX_EFFECT 24.53333333,< 4
same,PXC50,MAX_EFFECT 26.98412698,< 4
